# Reference: PubChem BioAssay (NCATS)
# Where “and” joins values, the source holds several entries; their conditions need not be identical. Equal values may be shown once. Inconclusive results are not listed. Where a call stands in place of a potency, no number is given. Unmarked numbers belong to inactive results. Calls of active or inactive are those of the source. Calls come from the whole dose curve; as a rule, active = well fitted curve in the direction sought with a large enough effect; inconclusive = small, poorly fitted or top-dose-only effect, or another doubt; inactive = no such curve, though single readings can be large; an effect the other way counts as inactive or inconclusive.
# What was measured:
# [1] = qHTS for Inhibitors of the Aldehyde Dehydrogenase Family (ALDH1A2, ALDH1A3, ALDH2, ALDH3A1) (AID 2061307); note: nearly all actives have a fitted effect of over 50% in size; for potency: test system not described further here
# [2] = target: Aldehyde dehydrogenase, mitochondrial (Homo sapiens) (UniProt P05091); test: qHTS for Inhibitors of the Aldehyde Dehydrogenase Family (ALDH2) Primary screen (AID 2061308); note: nearly all actives have a fitted effect of over 55% in size
# [3] = target: Retinaldehyde dehydrogenase 3 (Homo sapiens) (UniProt P47895); test: qHTS for Inhibitors of the Aldehyde Dehydrogenase Family (ALDH1A3) Confirmatory screens (AID 2061311); note: nearly all actives have a fitted effect of over 60% in size
# [4] = target: Retinal dehydrogenase 2 (Homo sapiens) (UniProt O94788); test: qHTS for Inhibitors of the Aldehyde Dehydrogenase Family (ALDH1A2) Confirmation screens (AID 2061314); note: nearly all actives have a fitted effect of over 65% in size
# [5] = target: Retinaldehyde dehydrogenase 3 (Homo sapiens) (UniProt P47895); test: qHTS for Inhibitors of the Aldehyde Dehydrogenase Family (ALDH1A3) Primary screen (AID 2061315)
# [6] = target: Aldehyde dehydrogenase 1A1 (Homo sapiens) (UniProt P00352); test: qHTS for Inhibitors of the Aldehyde Dehydrogenase Family (ALDH1A1) Confirmatory screens (AID 2061316); note: nearly all actives have a fitted effect of over 65% in size
# Potency is the fitted concentration of half-maximal effect.
Structure (SMILES),Potency [1],Potency [2],Potency [3],Potency [4],Potency [5],"activity change, negative = inhibition [3]",Potency [6]
Cc1sc(NC(=O)Cc2ccc3c(c2)OCO3)nc1-c1ccc2c(c1)CCN2C(=O)c1ccccc1OC(F)(F)F,3.16 µM (active),,,,,,
Cc1ccsc1CN(C)c1ncnc2ccc(-c3ccoc3)cc12,inactive,inactive,22.5 µM (active),11.3 µM (active),inactive,,
O=C(O)c1ccc(-c2noc(-c3ccccc3F)n2)cc1,3.98 µM (active) and 1.2 µM (active),inactive,0.565 µM (active),inactive,,,
COc1cc2ccccc2cc1C(=O)NC(=S)Nc1cccc(C(=O)O)c1,4.49 µM (active),,,,,,
NCC(CNc1nc(Nc2cccc(NC(=O)N3CCCC3)c2)ncc1I)C(=O)c1cccs1 (stereo not given),inactive,20 µM (active),,,,,
CCOC(=O)C1CCN(C(=O)C(C)(C)NC(=O)Nc2ccc(N)cc2)CC1,inactive,inactive,,,,,
Cc1ccc(S(=O)(=O)Nc2cc(F)ccc2C(=O)Nc2nc(-c3ccccc3)cs2)cc1,0.224 µM (active),inactive,inactive,5.04 µM (active),inactive,,
Cc1ccc(CNc2ccc(N3CCCCC3)cc2)cc1,11.3 µM (active),inactive,20.1 µM (active),28.3 µM (active),,,
N#Cc1cccc(C#N)c1-c1nc2c3ccccc3c3cc(Cl)ccc3c2[nH]1,inactive,inactive,5.65 µM (active),inactive,25.1 µM (active),,
Cc1nn(-c2ccc(C(F)(F)F)cn2)c(C)c1CC(=O)Nc1ccc(C(N)=O)cc1,inactive,,,,,,
Oc1ccc(COc2cccc3ccccc23)c2cccnc12,inactive,inactive,10.1 µM (active),,,,
Cc1c2c(=O)n(-c3ccccc3)[nH]c2cc(=O)n1CCCN1CCOCC1,inactive,,,,,,
Cc1ccccc1OCC(O)Cn1c(NCc2ccccc2)nc2c1c(=O)n(C)c(=O)n2C (stereo not given),inactive,,,,,,
CC(=O)Nc1sc2c(c1-c1nc3ccccc3o1)CCN(C(C)C)C2,7.08 µM (active),inactive,12.6 µM (active),,,,
Cc1ccccc1Nc1nc(C#N)nc(NC2CCCC2)n1,10.1 µM (active),inactive,,12.7 µM (active),inactive,-21.8% [at 0.0073 µM],
CCn1c(=O)cc(OCC(=O)N2CCN(c3cccc(Cl)c3)CC2)c2ccccc21,inactive,,,,,,
CC1(C)CC[C@]2(C(=O)O)CC[C@]3(C)C(=CCC4[C@@]5(C)C[C@@H](O)[C@H](O)[C@@](C)(CO)C5CC[C@]43C)[C@@H]2[C@@H]1O (stereo not given in full),inactive,inactive,11 µM (active),,,,
COc1ccc(-n2c(C)c(C(C)=O)c3cc(OC(=O)c4ccccc4OC(C)=O)ccc32)cc1,inactive,,,,,,
COc1ccc2nc(-c3ccc(F)cc3)sc2c1,5.38 µM (active),inactive,,,,,
O=C(O)c1cccc(Nc2ncnc3sccc23)c1,inactive,,,,,,
Cc1ccc(CNc2ccc(N3CCN(C)CC3=O)cc2)cc1,inactive,inactive,,,,,

Structure (SMILES),Potency [1],Potency [2],Potency [3],Potency [4],Potency [5],"activity change, negative = inhibition [3]",Potency [6]
Cc1ccc(CNc2ncnc3ccc(-c4ccoc4)cc23)o1,inactive,inactive,inactive,20.1 µM (active),inactive,,
c1cc2c(cc1CNc1ccc(N3CCCCC3)cc1)OCO2,12.7 µM (active),inactive,12.7 µM (active),,,,
CCOC(=O)C1CCN(c2ncc(-c3ccc4c(c3)OCCCO4)s2)CC1,5.65 µM (active),inactive,10.1 µM (active),4 µM (active),,,
NC(=O)C1CCN(c2ncc(-c3ccc4c(c3)OC(F)(F)O4)s2)CC1,10.1 µM (active),inactive,inactive,inactive,inactive,,
COc1ccc(-n2nc(C(=O)Nc3ccc(Cl)cn3)c3c4ccccc4n(C)c3c2=O)cc1,inactive,,,,,,
CC(Sc1nc2nn(C3COC3)cc2c(=O)n1-c1ccccc1)c1ccccc1 (stereo not given),inactive,,,,,,
COc1ccc(C2Nc3ccccc3C(=O)N2Cc2ccccc2)cc1COc1ccc(C#N)cc1 (stereo not given),1.01 µM (active),inactive,12.6 µM (active),0.896 µM (active),inactive,,
Cc1cnc(Cl)nc1NCc1ccc(-n2ccnn2)cc1,inactive,,,,,,
CC(=O)NC(C)c1cc(F)c2cccnc2c1O (stereo not given),2.52 µM (active),inactive,11.3 µM (active),10.1 µM (active),inactive,,
Cc1occc1-c1ccc2ncnc(NCCc3cnc[nH]3)c2c1,inactive,inactive,3.57 µM (active),28.3 µM (active),inactive,,
Cc1ccc(N2CCN(C(=S)c3ccc(-c4ccccc4[N+](=O)[O-])o3)CC2)cc1,3.57 µM (active),,,,,,
COc1cccc(C2c3c(ncn(-c4ccccc4)c3=N)Oc3ccc4ccccc4c32)c1 (stereo not given),inactive,inactive,11.3 µM (active),12.7 µM (active),inactive,,
Cc1cnc(-c2ccccc2CO)nc1NCC1CCN(c2cccnc2)CC1,inactive,inactive,inactive,11.3 µM (active),inactive,,
O=C(O)c1ccc(-c2noc(-c3cccc(F)c3)n2)cc1,1.52 µM (active),inactive,,,,,
Oc1ccccc1C1Nc2cccc3cccc(c23)N1,inactive,inactive,12.7 µM (active),,,,
c1cc2c(cc1CNc1ccc(N3CCOCC3)cc1)OCO2,11.3 µM (active),inactive,6.34 µM (active),,,,
COc1ccc(CN2CCN(C(=O)c3cc4c(s3)CCC4)CC2)cc1,inactive,,,,,,
Cc1ccc2nc3sc(C(=O)NCCCN(C)C)cc3cc2c1,12.1 µM (active),inactive,21.5 µM (active),,,,
COc1cccc(-c2nc(-c3ccc(C(=O)O)cc3)no2)c1,1.2 µM (active),inactive,0.504 µM (active),inactive,,,
CC(C)(C)NC(=O)c1ccc(NC(=O)c2cn(-c3ccccc3)nc2-c2cccnc2)cc1,inactive,,,,,,
O=C(NCc1ccccc1)C1CCN(c2nc(-c3ccc(Br)cc3)cs2)CC1,7.08 µM (active),inactive,inactive,inactive,inactive,,

Structure (SMILES),Potency [1],Potency [2],Potency [3],Potency [4],Potency [5],"activity change, negative = inhibition [3]",Potency [6]
O=C(CSc1nc2ccccc2n1CCc1ccccc1)c1ccc(O)c(O)c1,12.7 µM (active),inactive,11.3 µM (active),inactive,inactive,,7.98 µM (active)
CN(C)[S+](=O)([O-])c1ccc(-c2cncc(NC(=O)c3cccs3)c2)cc1,2 µM (active),inactive,0.562 µM (active),6.31 µM (active),inactive,,inactive
CCOC(=O)c1ccc2c(c1)c(C(C)=O)c(C)n2-c1ccc(OC)cc1,inactive,inactive,inactive,inactive,inactive,,inactive
Cc1ccc(S(=O)(=O)Nc2cnccc2C(=O)Nc2nc(-c3ccc4c(c3)CCCC4)cs2)cc1,22.5 µM (active),inactive,inactive,8.96 µM (active),inactive,,11.3 µM (active)
COc1cccc(C2=Nn3c(nnc3-c3ccccc3C)SC2)c1,2.51 µM (active),inactive,22.4 µM (active),17.8 µM (active),inactive,,10.1 µM (active)
O=C(Nc1cccc2nn(-c3ccc(F)cc3)cc12)c1ccccn1,inactive,inactive,inactive,inactive,inactive,,28.3 µM (active)
COc1ccc(C2Nc3ccccc3C(=O)N2Cc2ccccc2C)cc1COc1ccc(NC(C)=O)cc1 (stereo not given),1.79 µM (active),inactive,17.9 µM (active),17.9 µM (active),inactive,,25.2 µM (active)
CC(=O)N1CCN(c2ccc(NCc3cccs3)cc2)CC1,3.18 µM (active),inactive,7.98 µM (active),5.65 µM (active),,,10.1 µM (active)
NC(=O)C1CCN(c2ncc(-c3ccc(Br)cc3)s2)CC1,5.65 µM (active),inactive,22.4 µM (active),inactive,inactive,,11.3 µM (active)
Cc1ccc(OCCn2c(CCNC(=O)c3cccc(C(F)(F)F)c3)nc3ccccc32)cc1,inactive,inactive,inactive,inactive,inactive,,inactive
O=C1N/C(=C\c2ccco2)C(=O)N1Cc1ccccc1,0.798 µM (active),inactive,11.3 µM (active),12.7 µM (active),inactive,,3.57 µM (active)
N#Cc1nc(Nc2cccc([N+](=O)[O-])c2)nc(NC2CCCC2)n1,5.62 µM (active),inactive,22.4 µM (active),6.34 µM (active),inactive,,
O=S(=O)(NN1CCOCC1)c1ccc(Br)cc1,22.5 µM (active),inactive,inactive,11.3 µM (active),inactive,,3.57 µM (active)
CN(CC(=O)Nc1cccc(N2CCOCC2)c1)Cc1c(O)ccc2ccccc12,5.65 µM (active),inactive,12.7 µM (active),11.3 µM (active),inactive,,4 µM (active)
Oc1ccc(COC2CCN(Cc3ccccc3)C2)c2cccnc12 (stereo not given),inactive,inactive,12.7 µM (active),inactive,inactive,,
COc1ccccc1-c1nc(-c2ccc(C(=O)O)cc2)no1,2.14 µM (active),inactive,1.13 µM (active),inactive,,,inactive
C=C1CN(Cc2ccc(C(=O)Nc3ccccc3N)cc2)C(=O)c2ccccc21,15.8 µM (active),inactive,inactive,inactive,inactive,,
NC(=O)C1CCN(c2ncc(-c3ccc4c(c3)OCO4)s2)CC1,5.04 µM (active),inactive,17.8 µM (active),inactive,,,12.7 µM (active)
c1ccc(-n2cc(-c3nnc4n3CCCCC4)cn2)cc1,inactive,inactive,14.2 µM (active),12.7 µM (active),inactive,,inactive
COc1cccc(C2c3c(ncn(-c4ccccc4-c4ccccc4)c3=N)Oc3ccc4ccccc4c32)c1 (stereo not given),8.91 µM (active),inactive,15.8 µM (active),7.98 µM (active),inactive,,
COc1ccc(C2Nc3ccccc3C(=O)N2Cc2cccc3ccccc23)cc1COc1ccc(NC(C)=O)cc1 (stereo not given),3.55 µM (active),inactive,12.6 µM (active),22.5 µM (active),inactive,,4 µM (active)
